Results reported in PubChem BioAssay AID1224921 (Broad Institute, 2016).
Screen size: about 1,400 compounds; about 350 (25%) were called active. Roughly 2% stayed inconclusive and do not appear here. The list is a sample of the results. Potency and affinity values are given separately. Unmarked numbers belong to inactive results. No rule for the calls is given here.

Test: C. difficile growth inhibition, confirmation, 4-point retest (AID 1224921);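 also: plate controls were DMSO wells for no effect and levofloxacin 16 µg/mL wells for full effect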
Conditions: Clostridioides difficile clinical isolate growth, OD600, 24 h, active compounds read low; at 30 µM unless noted

Row | SMILES | max activity
1 | CO[C@@H]1CN(C)C(=O)c2ccc(NC(=O)C3CC3)cc2OC[C@@H](C)N(Cc2cncnc2)C[C@@H]1C | -9.09% [at 1.95 µM]
2 | CCCC#Cc1ccc2c(c1)O[C@@H](CN(C)C(=O)c1ccccc1F)[C@@H](C)CN([C@@H](C)CO)S2(=O)=O | 23.4%
3 | C[C@@H]1CN([C@@H](C)CO)C(=O)Cc2cc(NC(=O)c3ccncc3)ccc2O[C@H]1CN(C)Cc1ccc(Cl)c(Cl)c1 | 36.8% [at 8 µM]
4 | COc1ccc(CNC(=O)C[C@H]2CC[C@H](NC(=O)c3cccc(F)c3)[C@@H](CO)O2)cc1 | -5.36% [at 1.95 µM]
5 | C[C@H]1CCCCO[C@H](CN(C)Cc2ccc3c(c2)OCO3)[C@@H](C)CN([C@@H](C)CO)C(=O)c2cc(NC(=O)Nc3ccc(F)cc3)ccc2O1 | 29.6%
6 | O=C(NCCc1ccccc1)[C@@H]1[C@@H](CO)[C@@H]2Cn3c(cccc3=O)[C@H]1N2C(=O)C1CC1 | -6.59%
7 | CCCN1C[C@H](C)[C@@H](OC)CN(C)C(=O)c2ccc(NC(=O)Nc3c(C)noc3C)cc2OC[C@H]1C | 6.66%
8 | CO[C@H]1CN(C)C(=O)c2cc(NC(=O)Nc3ccc(Cl)cc3)ccc2OC[C@H](C)N(C(=O)Nc2c(C)noc2C)C[C@@H]1C | -13% [at 8 µM]
9 | Cc1ccc(-c2ccc3c(c2)O[C@H](CN(C)Cc2cccnc2)[C@@H](C)CN([C@H](C)CO)S3(=O)=O)cc1 | 31.7%
10 | CO[C@@H]1CN(C)C(=O)c2ccc(NS(=O)(=O)c3ccc(C)cc3)cc2OC[C@@H](C)N(C(=O)NC(C)C)C[C@H]1C | 14.4%
11 | CCCN1C[C@H](C)[C@H](OC)CN(C)C(=O)c2cc(NC(=O)CC)ccc2OC[C@@H]1C | 7.21% [at 8 µM]
12 | O=C(C[C@@H]1C=C[C@@H](NC(=O)Cc2ccccn2)[C@H](CO)O1)NCCCN1CCOCC1 | 2.76% [at 0.5 µM]
13 | CC(C)CC#Cc1ccc2c(c1)O[C@@H](CN(C)Cc1ccncc1)[C@H](C)CN([C@@H](C)CO)S2(=O)=O | 29.7%
14 | COc1ccc(-c2ccc([C@@H]3[C@@H](CO)N(C(=O)C4CCCC4)[C@H]3C#N)cc2)cc1 | 25% [at 7.5 µM]
15 | CCCC(=O)Nc1ccc2c(c1)C(=O)N(C)C[C@H](OC)[C@H](C)CN(Cc1ccc(F)cc1)[C@@H](C)CO2 | 17.3%
16 | CC(=O)N(C)C[C@H]1Oc2ncc(C#Cc3ccccc3F)cc2C(=O)N([C@@H](C)CO)C[C@@H]1C | 60.6%
17 | COc1cccc(C#Cc2cnc3c(c2)C(=O)N([C@@H](C)CO)C[C@H](C)[C@@H](CN(C)C)O3)c1 | -9.5% [at 1.95 µM]
18 | COc1cccc(C#Cc2cnc3c(c2)C(=O)N([C@H](C)CO)C[C@@H](C)[C@H](CN(C)C)O3)c1 | 6.76%
19 | C[C@@H]1CN([C@H](C)CO)C(=O)c2cc(C#Cc3ccccc3F)cnc2O[C@@H]1CN(C)C(=O)C1CCOCC1 | 17.1%

Row | SMILES | max activity
20 | CCNC(=O)C[C@H]1C=C[C@H](NS(=O)(=O)c2ccc(F)cc2)[C@H](CO)O1 | -12%
21 | O=C(C[C@@H]1C[C@H]2c3cc(NC(=O)Nc4ccc(C(F)(F)F)cc4)ccc3O[C@H]2[C@@H](CO)O1)NCc1ccc2c(c1)OCO2 | -23.2% [at 8 µM]
22 | CO[C@@H]1CN(C)C(=O)c2ccc(NS(=O)(=O)c3ccccc3C)cc2OC[C@@H](C)N(S(C)(=O)=O)C[C@H]1C | -12.6% [at 8 µM]
23 | C[C@@H]1CN([C@@H](C)CO)S(=O)(=O)c2ccc(C#Cc3ccc(F)cc3)cc2O[C@@H]1CN(C)C(=O)NC1CCCCC1 | -4.75% [at 8 µM]
24 | C[C@@H]1CN([C@@H](C)CO)C(=O)c2cc(NS(=O)(=O)c3ccc(Cl)cc3)ccc2O[C@@H]1CN(C)Cc1ccccc1 | 18.9%
25 | CO[C@@H]1CN(C)C(=O)c2ccc(NC(=O)C3CCC3)cc2OC[C@H](C)N(C(=O)CN(C)C)C[C@@H]1C | -13.6% [at 0.5 µM]
26 | CO[C@@H]1CN(C)C(=O)c2cc(NC(=O)C3CCOCC3)ccc2OC[C@H](C)N(C(=O)c2ccccc2)C[C@H]1C | -8.41% [at 0.5 µM]
27 | CO[C@H]1CN(C)C(=O)c2cc(NC(=O)C3CCOCC3)ccc2OC[C@H](C)N(C(=O)c2ccccc2)C[C@H]1C | -6.51%
28 | CO[C@H]1CN(C)C(=O)c2cc(NC(=O)C3CCOCC3)ccc2OC[C@@H](C)N(C(=O)c2ccccc2)C[C@H]1C | -10.4% [at 1.95 µM]
29 | CO[C@H]1CN(C)C(=O)c2ccc(NC(=O)C3CCC3)cc2OC[C@H](C)N(C(=O)CN(C)C)C[C@H]1C | -8.4%
30 | CO[C@H]1CN(C)C(=O)c2cc(NC(=O)C3CC3)ccc2OC[C@H](C)N(C(=O)c2ccccn2)C[C@@H]1C | 5.91%
31 | C[C@H]1CN([C@@H](C)CO)S(=O)(=O)c2ccc(C#CCC3CCCC3)cc2O[C@@H]1CN(C)C(=O)CC1CC1 | 19.7% [at 8 µM]
32 | CO[C@H]1CN(C)C(=O)c2ccc(NC(=O)c3nc4ccccc4s3)cc2OC[C@H](C)N(Cc2cccnc2)C[C@H]1C | 37.7%
33 | CO[C@@H]1CN(C)C(=O)c2cc(NC(=O)Nc3ccccc3Cl)ccc2OC[C@@H](C)N(S(C)(=O)=O)C[C@H]1C | -12.2% [at 0.5 µM]
34 | O=C(CN1CCOCC1)N[C@@H]1CC[C@@H](CCNS(=O)(=O)c2ccccc2F)O[C@@H]1CO | -8.89% [at 0.5 µM]
35 | C[C@@H]1CN([C@@H](C)CO)C(=O)c2ccccc2-c2ccccc2CO[C@H]1CN(C)S(=O)(=O)c1ccc(Cl)cc1 | 33.2% [at 35 µM]
36 | C[C@H](CO)N1C[C@H](C)[C@H](CN(C)S(=O)(=O)c2ccccc2)Oc2ccc(NC(=O)Nc3cccc4ccccc34)cc2C1=O | -17.7% [at 8 µM]
37 | C[C@H](CO)N1C[C@H](C)[C@H](CN(C)C(=O)NC2CCCCC2)Oc2c(NC(=O)Nc3ccc(C(F)(F)F)cc3)cccc2C1=O | 35.7% [at 1.95 µM]
38 | C[C@H](CO)N1C[C@H](C)[C@@H](CN(C)Cc2ccc3c(c2)OCO3)Oc2c(NC(=O)Nc3ccc(C(F)(F)F)cc3)cccc2C1=O | 43.3%

Row | SMILES | max activity
39 | C[C@@H]1CN([C@@H](C)CO)C(=O)c2cccc(NC(=O)Nc3ccc(F)cc3)c2O[C@H]1CN(C)CC1CCCCC1 | 13.5% [at 8 µM]
40 | C[C@@H]1CN([C@H](C)CO)C(=O)c2cccc(NC(=O)Nc3ccc(C(F)(F)F)cc3)c2O[C@H]1CN(C)Cc1ccc2c(c1)OCO2 | 43.4% [at 8 µM]
41 | CCCC(=O)Nc1ccc2c(c1)OC[C@H](C)N(CCc1ccccc1)C[C@@H](C)[C@@H](OC)CN(C)C2=O | -11.5% [at 0.5 µM]
42 | C[C@@H]1CN([C@@H](C)CO)C(=O)Cc2cc(N(C)C)ccc2O[C@H]1CN(C)Cc1ccc(-c2ccccc2)cc1 | 20.5% [at 8 µM]
43 | C#CCNC(=O)C1=C[C@H](c2cn(C(C)=O)c3ccccc23)C[C@H](OCc2ccc(CO)cc2)O1 | -9.52% [at 0.5 µM]
44 | O=C(N[C@H]1C=C[C@@H](CC(=O)N2CCOCC2)O[C@@H]1CO)c1cccc(F)c1 | -5.96%
45 | C[C@@H]1CCCCO[C@H](CN(C)CC2CC2)[C@H](C)CN([C@@H](C)CO)C(=O)c2cc(NC(=O)Nc3cccc4ccccc34)ccc2O1 | 13.7%
46 | CCc1cnc(N2[C@H](CO)[C@H](c3ccc(C#CC(C)C)cc3)[C@@H]2C#N)s1 | 17% [at 1.95 µM]
47 | CC(C)CC#Cc1ccc2c(c1)O[C@H](CN(C)Cc1cccnc1)[C@@H](C)CN([C@H](C)CO)S2(=O)=O | 42.9%
48 | CC(C)Cc1ccc(CN2CC[C@@H](NC(=O)c3ccccc3)C2)cc1 | 20.1% [at 8 µM]
49 | C[C@H](CO)N1C[C@H](C)[C@@H](CN(C)C(=O)Nc2ccc(C(F)(F)F)cc2)Oc2c(NC(=O)c3ccc(-c4nccs4)cc3)cccc2C1=O | 7.84%
50 | Cc1ccc(S(=O)(=O)N[C@H]2CC[C@H](CCNS(=O)(=O)Cc3ccccc3)O[C@H]2CO)cc1 | -13.6% [at 7.5 µM]
51 | O=C(C[C@@H]1CC[C@H](NC(=O)Nc2cc(F)ccc2F)[C@H](CO)O1)NCc1ccc2c(c1)OCO2 | 4.18% [at 8 µM]
52 | O=C(NCC[C@@H]1CC[C@H](NC(=O)Nc2cc(F)ccc2F)[C@H](CO)O1)Nc1ccc(Cl)cc1 | -10.4% [at 0.5 µM]
53 | CC(C)NC(=O)NCC[C@H]1CC[C@@H](NS(=O)(=O)c2ccc(Oc3ccccc3)cc2)[C@H](CO)O1 | 9.67%
54 | O=S(=O)(NCC[C@H]1CC[C@H](NS(=O)(=O)c2ccccc2Cl)[C@H](CO)O1)c1ccc(Cl)cc1 | 10% [at 7.5 µM]
55 | CC(C)NC(=O)NCC[C@H]1CC[C@@H](NS(=O)(=O)c2ccc(Oc3ccccc3)cc2)[C@@H](CO)O1 | 13.9% [at 35 µM]
56 | CC(C)CC#Cc1ccc2c(c1)O[C@@H](CN(C)C(=O)c1ccccc1)[C@@H](C)CN([C@@H](C)CO)S2(=O)=O | 35.1%
57 | CC(=O)N(C)C[C@H]1Oc2ncc(-c3ccc(C#N)cc3)cc2C(=O)N([C@H](C)CO)C[C@H]1C | -10.1% [at 1.95 µM]
